# Measurements from PubChem BioAssay AID588453 (National Center for Advancing Translational Sciences (NCATS), 2011).
# Screen size: about 390,000 compounds; about 4,000 (1%) were called active. Another 4% or so got no clear call; they are omitted. Calls follow the shape of the dose curve; as a rule, active = well fitted inhibition curve with a large enough effect; inconclusive = small, poorly fitted or top-dose-only effect; inactive = no such curve, though single readings can be large or run the other way. What follows is part of a selection rich in actives, with near analogues and random picks from the rest.
# Target: Thioredoxin reductase 1, cytoplasmic (Rattus norvegicus) (UniProt O89049)
# Sequence (O89049 whole entry, looked up): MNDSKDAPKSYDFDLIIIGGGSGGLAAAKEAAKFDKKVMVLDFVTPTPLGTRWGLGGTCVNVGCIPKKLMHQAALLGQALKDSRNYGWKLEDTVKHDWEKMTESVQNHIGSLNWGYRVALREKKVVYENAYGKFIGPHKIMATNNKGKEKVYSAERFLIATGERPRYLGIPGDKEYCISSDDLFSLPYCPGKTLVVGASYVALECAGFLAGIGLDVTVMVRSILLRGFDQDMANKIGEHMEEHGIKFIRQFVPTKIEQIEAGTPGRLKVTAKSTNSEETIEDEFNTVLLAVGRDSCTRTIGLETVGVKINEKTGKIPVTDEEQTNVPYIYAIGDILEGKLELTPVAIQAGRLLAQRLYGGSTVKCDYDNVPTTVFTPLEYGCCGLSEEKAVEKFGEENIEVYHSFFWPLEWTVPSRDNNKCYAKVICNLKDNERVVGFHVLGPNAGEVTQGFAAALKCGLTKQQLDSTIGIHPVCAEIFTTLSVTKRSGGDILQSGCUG
# Assay: qHTS Assay for Inhibitors of Mammalian Selenoprotein Thioredoxin Reductase 1 (TrxR1): qHTS; also: nearly all actives have a fitted effect of over 65% in size
# Conditions: recombinant rTrxR1, NADPH fluorescence consumption, selenite substrate; series mostly up to 114 µM; activity change, negative = inhibition: at the top concentration
# Method in brief: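 Rat TrxR1 (90 nM in the dispensed reagent) was pre-reduced with 400 uM NADPH for 5 min at room temperature, then incubated with compound for 15 min. After 400 uM selenite was added, NADPH fluorescence (Ex 340/Em 450 nm) was followed for 8 min.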
# % is scaled to controls: 0 for no effect and ±100 for the full control effect; potency is read from the fitted curve at half-maximal effect.
Compound,"activity change, negative = inhibition",Potency
COc1ccccc1NC(=O)CSc1nnc(-c2ccoc2C)n1CCc1ccccc1,-4.19% (inactive),–
COc1ccc(-c2nc(SCC(=O)N3CCCCC3C)n[nH]2)cc1 (stereo not drawn),8.31% [at 57.1 µM] (inactive),–
COc1ccccc1N1CCN(C(CNC(=O)C(=O)NCc2ccc(C)cc2)c2cccnc2)CC1 (stereo not drawn),6.53% (inactive),–
CC(C)(C)N1CC(c2nc3ccccc3n2Cc2ccc(F)cc2)CC1=O (stereo not drawn),6.6% (inactive),–
Cc1nnc(N2CCCC(C(=O)NCCN(C)C)C2)c2nn(-c3ccccc3)c(C)c12 (stereo not drawn),14.7% (inactive),–
O=C(c1cnn2c1NC(=C1CC1)C=C2C(F)F)N1CCc2ccccc2C1,-19.6% (inactive),–
CCN1CCC(N(Cc2ccc(F)cc2)C(=O)Nc2cc(C)ccc2C)CC1,-0.49% (inactive),–
CC1CN(c2cc(=O)n(Cc3ccc(F)cc3)c(=O)[nH]2)CC(C)O1 (stereo not drawn),–,10 µM (active)
NS(=O)(=O)c1ccc(NC(=O)C(=O)Nc2ccc3nc4n(c(=O)c3c2)CCCCC4)cc1,10.6% (inactive),–
CN(CC(=O)Nc1ccccc1C(F)(F)F)C(=O)Cc1ccccc1F,12.8% (inactive),–
Cc1csc[n+]1CCC1CCCCC1,35.2% (inactive),–
COc1cc(CNC(=O)c2cc3n(n2)CCCN(Cc2cccc(F)c2)C3=O)cc(OC)c1OC,10.6% [at 57.1 µM] (inactive),–
CCOC(=O)c1cnc2nc(SCc3ccccc3Cl)[nH]n2c1=O,16.8% (inactive),–
Cc1ccccc1CNC(=O)C1CCCN(S(=O)(=O)N(C)c2ccc(F)cc2)C1 (stereo not drawn),-1.25% (inactive),–
O=C(Nc1cccc(-c2nc3ccccc3o2)c1)c1cccc(Br)c1,18.4% [at 57.1 µM] (inactive),–
Cc1ccc(C)c2sc(NC(=O)c3ccc(S(=O)(=O)N4CCCC4)cc3)nc12,29.7% [at 57.1 µM] (inactive),–
CCN(CC)c1ccc(/C=C/c2c(C)cnc3ccc(C)cc23)cc1,9.41% (inactive),–
CCOc1ccc(C(C)=O)cc1COC(=O)CNC(=O)c1cccs1,–,22.4 µM (active)
COc1ccc(-c2ccc(OC)c(C3C4C=CCC(C)C4C(=O)N3Cc3ccccc3)c2)cc1C (stereo not drawn),-6.11% (inactive),–
CCOC(=O)c1ccc(NC(=O)c2nc(SCc3ccc(F)cc3)ncc2Cl)cc1,18.3% (inactive),–
COc1ccc(CNC(=O)Cn2nnc(-c3ccc(S(C)(=O)=O)cc3)n2)cc1,15.6% (inactive),–
CCOc1ccc(C(C)=O)cc1COC(=O)c1cnc(Cl)c(Cl)c1,24.3% [at 57.1 µM] (inactive),–
COc1ccc(CN2CCC(n3nccc3NC(=O)CCCc3ccccc3)CC2)cc1C,-5.11% (inactive),–
CC(=O)c1ccc[n+](C(C)CCC(C)[n+]2cccc(C(C)=O)c2)c1 (stereo not drawn),9.71% (inactive),–

Compound,"activity change, negative = inhibition",Potency
CCOC(=O)c1ccc(NC(=O)C2CC(=O)N(c3ccc(C(C)C)cc3)C2)cc1 (stereo not drawn),10.9% (inactive),–
O=C(NNC1CC(=O)N(c2cccc(Cl)c2)C1=O)c1cccnc1 (stereo not drawn),-9.32% (inactive),–
Cn1c(SCC(=O)N2CCCC2)nnc1-c1cccs1,-0.504% (inactive),–
C1=C(N2CCOCC2)/C(=C/c2nc3ccccc3[nH]2)CC1,–,15.8 µM (active)
C(=Nc1ccc(/C=C/c2ccnc3ccccc23)cc1)c1cc2c3c(c1)CCCN3CCC2,-19.7% (inactive),–
Cc1cc[n+](C2CCCCC2)cc1,–,inactive
CCOC(=O)c1c(C)oc2nc(C)nc(Nc3ccc(CC)cc3)c12,38.5% (inactive),–
CCOC(=O)c1c(NC(=O)c2ccc(S(=O)(=O)N(CC)CC)cc2)sc2c1CCCCC2,8.59% (inactive),–
COc1ccc(NS(=O)(=O)c2cc(NC(=O)CC(=O)c3ccc([N+](=O)[O-])cc3)ccc2C)cc1,8.24% (inactive),–
COc1cccc(C(=O)NC(=O)Nc2ccc(-c3cc(C(F)(F)F)nn3-c3ccccc3)cc2)c1,-9.56% (inactive),–
CCOc1ccc(C2c3[nH]c4ccccc4c3CCN2Cc2cccn2-c2ncccn2)cc1 (stereo not drawn),-8.64% (inactive),–
CC(C)C[C@H](NC(=O)[C@H](O)[C@H](N)Cc1ccccc1)C(=O)O,18.1% [at 57.1 µM] (inactive),–
CCN1CCN(c2ccc(/C=C/c3ccnc4ccccc34)cc2)CC1,14.8% (inactive),–
COc1ccc2c(c1)CCc1c(C(=O)N3CCCC3)noc1-2,–,35.5 µM (active)
C=CCn1c(=S)[nH]c2scc(-c3ccco3)c2c1=O,–,39.8 µM (active)
CC(C)[C@@H]1NC(=O)c2cc([N+](=O)[O-])cc(I)c2NCCC[C@@H](C(=O)NC(CC(=O)O)C(N)=O)NC(=O)[C@H](CO)NC1=O (stereo partly drawn),-3.78% (inactive),–
COc1cc2[nH]c(=S)n(Cc3ccc(C)o3)c(=O)c2cc1OC,–,8.91 µM (active)
Cc1cc(C)cc(NC(=O)CSc2nc3nccnc3c(=O)n2CCc2c[nH]c3ccccc23)c1,7.71% (inactive),–
Cc1cc(NC(=O)CCS(=O)(=O)c2ccc(F)cc2)no1,–,44.7 µM (active)
COc1ccc(N2C(=O)CC(Sc3n[nH]c(-c4ccc(C)cc4)n3)C2=O)cc1 (stereo not drawn),–,5.01 µM (active)
Cc1cccc(C2CC(=O)Oc3c2c(=O)n(C)c2ccccc32)c1 (stereo not drawn),–,inactive
COc1ccc(CCNC(=O)Cn2c(=O)n(-c3ccccc3)c(=O)c3c(C)c(C)sc32)cc1OC,7.56% (inactive),–
CSc1oc(-c2cccs2)nc1S(=O)(=O)c1ccc(Br)cc1,12.6% (inactive),–
COC(=O)c1ccccc1NC(=S)NC(=O)c1ccccc1F,–,25.1 µM (active)
